Data on eight compounds can be found in PubChem BioAssay (NCI).

What all share (experiment): NCI-60 one-dose screen, 48 h (100 = growth as untreated, 0 = no growth, -100 = all killed)
Common to all, as to conditions: 10 µM unless noted

Assay [1] has as its system RPMI-8226 leukemia.
Assay [2] relates to OVCAR-8 ovarian.
Assay [3] has as its system OVCAR-5 ovarian.
Assay [4] has as its system OVCAR-4 ovarian.
Assay [5] concerns SK-OV-3 ovarian.
The subject of assay [6] is IGROV1 ovarian.
Assay [7] concerns OVCAR-3 ovarian.
Assay [8] has as its system HS 578T breast.
Assay [9] has as its system NCI/ADR-RES ovarian.
Assay [10] relates to T-47D breast.

Compounds without any hit were thinned out: in the full panel of roughly 83,000, 20% have a hit.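 Plates (96-well) were seeded with cells, treated with compound at one concentration, and incubated for 48 hours before percent growth was determined.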 A number with no mark means an inactive call. Calls of active or inactive are those of the source. Rule for the calls: active = growth percent below 10; inactive = the rest.

On to `Clc1ccc(Nc2scc3[n+]2CCC3)cc1`, for which the growth in assay [1] was 98.5%; in [2], 103%; in assay [3], 96.5%; in [4] it was 88.9%; in assay [5], 97.7%; in assay [6], 104%. For the same compound, the growth was 101% in assay [7], 100% in assay [8], 96.8% in assay [9] and 89.7% in [10].
On to `COc1ccc(C2C3=C(COC3=O)N(CCO)c3cc4c(cc32)OCCO4)cc1` (stereo not given), for which the growth is 99.9% in assay [1]; 84.6% in assay [2]; 99.8% in [3]; 98.8% in assay [4]; 86.5% in assay [5]; 80.7% in [6]. In addition, the growth in assay [7] was 50.4%; in [8] it was 71.6%; in assay [9], 95.5%; in [10], 80.4%.
For `COc1ccc(OC)c(/C=C/C(=O)c2c(C)nc3ccccc3c2/C=C/c2ccccc2)c1`, the growth in assay [1] is 19.5%; in assay [2] it was 40.5%; in assay [3] it was 80%; in assay [4], 59.3%; in assay [5], 91%; in assay [6], 52.6%. Moreover, the growth was 37.4% in assay [7], 68% in [8], 58.9% in [9] and 30.6% in assay [10].
For the compound `CCOc1c(Br)cc(C2C(C(=O)OC)=CN(C)C=C2C(=O)OC)cc1OC`, the growth in assay [1] was 7.41% (active); in assay [2], 85.8%; in assay [3], 83.9%; in [4], 72.9%; in [5], 87.5%; in [6], 67.7%. Besides, the growth is 83.3% in assay [7], 75.8% in [8], 71% in assay [9] and 57.2% in assay [10].
Regarding `Cc1ccc(OCCCCCCNCCO)c(C)c1`, the growth in assay [1] was 9.43% (active); in [2] it was -10% (active); in assay [3], 35.9%; in [4], 16.8%; in assay [5] it was 16.8%; in [6], -4.59% (active). For the same compound, the growth is 24% in assay [7], 18.5% in [8], 8.9% (active) in [9] and 5.9% (active) in assay [10].
As for `COc1ccc(OC)c(NC(=O)/C(C#N)=C/c2ccco2)c1`, the growth in [1] is 93.7%; in assay [2], 102%; in assay [3], 115%; in [4] it was 77%; in assay [5] it was 88.2%; in assay [6], 92.7%. Besides, the growth is 110% in [7], 108% in [8], 103% in assay [9] and 57.5% in assay [10].
Take `O=c1[nH]nnc2c1ncn2C1OC(CO)C(O)C1O` (stereo not given): the growth was 37.6% in [1]; 95.9% in assay [2]; 87.4% in assay [3]; 35.9% in assay [4]; 14.5% in assay [5]; 32.7% in assay [6]. Further, the growth was 41.7% in assay [7], 103% in [8], 39.5% in assay [9] and 77.1% in assay [10].
On to `C1CCN(c2nc(N3CCCCC3)nc(N3CCOCC3)n2)CC1`, for which the growth was 100% in assay [1]; 96.4% in assay [2]; 122% in [3]; 96% in assay [4]; 99.6% in assay [5]; 104% in [6]. In addition, the growth is 118% in assay [7], 112% in assay [8], 103% in [9] and 86.2% in assay [10].
